The text below walks through data of PubChem BioAssay (NCATS).

The structures appear in SMILES notation. Records with an inconclusive call do not appear. Where a call stands in place of a potency, no number is given. Activity calls are given as the source filed them. Calls come from the whole dose curve; as a rule, active = well fitted inhibition curve with a large enough effect; inconclusive = small, poorly fitted or top-dose-only effect; inactive = flat fitted curve, though single readings scatter.

A short description of this assay: Primary qHTS for inhibitors of nuclear receptor binding SET domain protein 2 (NSD2) in an isogenic RCH-ACV NSD2 p.E1099K mutant (9B) (AID 1645876). Note: nearly all actives have a fitted effect of over 70% in size. Conditions: RCH-ACV (leukaemia line) NSD2 E1099K (9B) viability, CellTiter-Glo, 72 h; series mostly up to 44.9 µM. (qHTS replaces the single test concentration by a dilution series.)
As to `CC[C@H]1CN2CC[C@H]1C[C@@H]2[C@@H](O)c1ccnc2ccc(OC)cc12`, the Potency entry was “inactive”.

On to `COc1cc2c(cc1OC)[C@@]13CCN4CC5=CCO[C@H]6CC(=O)N2[C@H]1[C@H]6[C@H]5C[C@H]43`, for which the Potency result was “inactive”.

With `O=C1C[C@@H]2OCC=C3CN4CC[C@]56c7ccccc7N1[C@H]5[C@H]2[C@H]3C[C@H]46`, the Potency result was “inactive”.
